This is an account of results in PubChem BioAssay (EPA / NIEHS).

Read-out in assay [1]: sulfotransferase 2A1 (SULT2A1), SULT2A1 (gene 6822)
As to the kind of experiment: LTEA_HepaRG_SULT2A1: Life Technologies and Expression Analysis (LTEA) Assay for sulfotransferase 2A1 (SULT2A1) using HepaRG (AID 2283531). To be noted: mRNA level, 48 h; actives raise or lower the signal. Put shortly:
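Gene-expression endpoint in a human liver cell line: SULT2A1 mRNA change after 48 h chemical treatment, curves fitted in both directions relative to 0.5% DMSO vehicle. Concentrations spanned eight half-log steps from 100 uM.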

Read-out in assay [2]: Transforming Growth Factor (TGFA), TGFA (gene 7039)
As to the kind of experiment: LTEA_HepaRG_TGFA: Life Technologies and Expression Analysis (LTEA) Assay for Transforming Growth Factor (TGFA) using HepaRG (AID 2283532). As to conditions: mRNA level, 48 h; actives raise or lower the signal. Summed up: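 Differentiated human HepaRG cells, plated 48 h then switched to serum-free induction medium, were exposed in duplicate for 48 h to 8-point half-log series from 100 uM in 0.5% DMSO. TGFA mRNA measured by qRT-PCR, normalized to ACTB/GAPDH/POLR2A, bidirectional fit versus DMSO.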

Read-out in assay [3]: Transforming Growth Factor (TGFB1), TGFB1 (gene 7040)
Description: LTEA_HepaRG_TGFB1: Life Technologies and Expression Analysis (LTEA) Assay for Transforming Growth Factor (TGFB1) Transporter using HepaRG (AID 2283533). To be noted: mRNA level, 48 h; actives raise or lower the signal. Summed up:
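Eight-point concentration-response (max 100 uM, half-log) in HepaRG under serum-free induction conditions, 48 h. TGFB1 mRNA by qRT-PCR, housekeeping-normalized.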

Read-out in assay [4]: Tumor necrosis factor receptor 1 (TNFRSF1A), TNFRSF1A (gene 7132)
Description: LTEA_HepaRG_TNFRSF1A: Life Technologies and Expression Analysis (LTEA) Assay for Tumor necrosis factor receptor 1 (TNFRSF1A) using HepaRG (AID 2283535). To be noted: mRNA level, 48 h; actives raise or lower the signal. Summed up: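 Assay uses 48 h chemical treatment of differentiated HepaRG monolayers, tested in duplicate at eight concentrations from 100 uM downward in 0.5% DMSO. mRNA is normalized to ACTB, GAPDH and POLR2A, with induction or suppression fitted relative to vehicle.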

Read-out in assay [5]: Thyroid Hormone Responsive (THRSP), THRSP (gene 7069)
Description: LTEA_HepaRG_THRSP: Life Technologies and Expression Analysis (LTEA) Assay for Thyroid Hormone Responsive (THRSP) using HepaRG (AID 2283536). To be noted: mRNA level, 48 h; actives raise or lower the signal. Put shortly:
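Differentiated human HepaRG cells were exposed in duplicate for 48 h in serum-free induction medium to eight concentrations (top 100 uM, half-log steps, 0.5% DMSO). Expression was quantified by TaqMan qRT-PCR, normalized to ACTB, GAPDH and POLR2A, with bidirectional fitting against DMSO.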

Read-out in assay [6]: Cellular tumor antigen p53 (Homo sapiens) (UniProt P04637)
Description: LTEA_HepaRG_TP53: Life Technologies and Expression Analysis (LTEA) Assay for Tumor Protein P53 (TP53) using HepaRG (AID 2283537). To be noted: mRNA level, 48 h; actives raise or lower the signal. Put shortly: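 Differentiated HepaRG cells in serum-free induction medium exposed 48 h in duplicate to 8 half-log concentrations, top 100 uM, 0.5% DMSO. TP53 mRNA by TaqMan qRT-PCR (Fluidigm), normalized to ACTB, GAPDH, POLR2A; fitted bidirectionally versus DMSO.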

Read-out in assay [7]: UDP glucuronosyltransferase (UGT1A1), UGT1A1 (gene 54658)
Description: LTEA_HepaRG_UGT1A1: Life Technologies and Expression Analysis (LTEA) Assay for UDP glucuronosyltransferase (UGT1A1) using HepaRG (AID 2283538). As to conditions: mRNA level, 48 h; actives raise or lower the signal. Summed up: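 Readout is UGT1A1 transcript level by qRT-PCR, normalized to three housekeeping genes, after 48 h chemical treatment of HepaRG cells. Concentrations ran from 100 uM down in half-log steps with 0.5% DMSO, and gain or loss relative to DMSO was fitted.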

Read-out in assay [8]: UDP glucuronosyltransferase (UGT1A6), UGT1A6 (gene 54578)
Description: LTEA_HepaRG_UGT1A6: Life Technologies and Expression Analysis (LTEA) Assay for UDP glucuronosyltransferase (UGT1A6) using HepaRG (AID 2283539). To be noted: mRNA level, 48 h; actives raise or lower the signal. Summed up: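 Measures mRNA change in HepaRG hepatic cells exposed 48 h to chemicals (eight-point, maximum 100 uM, 0.5% DMSO vehicle) in serum-free induction medium. Expression normalized to endogenous controls; DMSO served as negative control and baseline.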

Read-out in assay [9]: X-box binding protein 1 (XBP1), XBP1 (gene 7494)
As to the kind of experiment: LTEA_HepaRG_XBP1: Life Technologies and Expression Analysis (LTEA) Assay for X-box binding protein 1 (XBP1) using HepaRG (AID 2283540). As to conditions: mRNA level, 48 h; actives raise or lower the signal. Summed up: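 Eight concentrations (half-log, highest 100 uM, 0.5% DMSO) tested in duplicate on HepaRG cells over 48 h in serum-free induction medium; qRT-PCR of XBP1 normalised to ACTB, GAPDH, POLR2A.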

Assay [10] is described as follows: LTEA_HepaRG_LDH_cytotoxicity: Cytotoxicity Assessment in the Life Technologies and Expression Analysis (LTEA) Assay (AID 2283563; active = hit-call score of the fitted dose curve at least 0.9, where 1 is the maximum;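 for AC50: LDH activity released into spent culture medium as a marker of cell death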). Put shortly: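 Spent-medium LDH after 48 h chemical exposure of HepaRG cells in serum-free induction medium; eight concentrations, half-log dilutions from 100 uM, duplicate wells, fitted upward relative to 0.5% DMSO.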
Assay [11] is described as follows: ATG_XTT_Cytotoxicity: Cytotoxicity Assessment in the Attagene TRANS-FACTORIAL HepG2 Assay (AID 2283584; active = hit-call score of the fitted dose curve at least 0.9, where 1 is the maximum). Summed up: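 24 h chemical exposure of reporter-transfected HepG2; XTT signal loss vs DMSO indicates cytotoxicity.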
The target of assay [12] is Cellular tumor antigen p53 (Homo sapiens) (UniProt P04637). Description: TOX21_p53_BLA_p2_ratio: Tox21 HCT-116 p53 Agonism Beta-lactamase Assay, Ratio, Phase 2 (AID 2283592; active = hit-call score of the fitted dose curve at least 0.9, where 1 is the maximum). Put shortly:
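Human colon HCT116 cells with an inducible p53 beta-lactamase reporter are exposed to test chemicals for 16 h at 37C. Reporter induction is read as the 460/530 nm emission ratio after CCF4-AM loading, normalized to DMSO.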

A short description of assay [13]: TOX21_p53_BLA_p3_viability: Viability Assessment in the Tox21 HCT-116 p53 Agonism Beta-lactamase Assay, Phase 3 (AID 2283593; active = hit-call score of the fitted dose curve at least 0.9, where 1 is the maximum;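 note: cells exposed to compound for 16 h before reading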). Summed up: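 HCT-116 cells (4000/well) rested 5 h at 37C, then got DMSO compounds by pin tool (217-fold dilution) for 16 h at 37C, 5% CO2. After the bla read, CellTiter-Glo was added and luminescence read at 30 min, room temperature.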

In assay [14] the target is Cellular tumor antigen p53 (Homo sapiens) (UniProt P04637). Description: TOX21_p53_BLA_p3_ratio: Tox21 HCT-116 p53 Agonism Beta-lactamase Assay, Ratio, Phase 3 (AID 2283596; active = hit-call score of the fitted dose curve at least 0.9, where 1 is the maximum). Summed up:
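HCT116 p53-bla cells (4000/well) given compound in DMSO (217-fold dilution) after 5 h, incubated 16 h at 37C. CCF4-AM substrate 2 h at room temperature; 460/530 nm emission ratio, gain fitted against DMSO.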

Assay [15] can be described thus: TOX21_p53_BLA_p4_viability: Viability Assessment in the Tox21 HCT-116 p53 Agonism Beta-lactamase Assay, Phase 4 (AID 2283597; active = hit-call score of the fitted dose curve at least 0.9, where 1 is the maximum;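 note: hits lower the luminescence signal meaning cytotoxicity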). Summed up:
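Luminescent ATP readout (CellTiter-Glo, 30 min, room temperature) in the same wells as the p53 bla ratio. HCT116 cells were treated for 16 h at 37C with DMSO-dissolved compounds.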

Assay [16] concerns the target Cellular tumor antigen p53 (Homo sapiens) (UniProt P04637). Description: TOX21_p53_BLA_p5_ratio: Tox21 HCT-116 p53 Agonism Beta-lactamase Assay, Ratio, Phase 5 (AID 2283599; active = hit-call score of the fitted dose curve at least 0.9, where 1 is the maximum). Put shortly:
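HCT-116 cells carrying a p53-inducible beta-lactamase reporter were seeded at 4000 cells/well and dosed after 5 h with compound in DMSO (217-fold dilution). After 16 h at 37C, CCF4-AM substrate was added for 2 h, and the 460/530 nm emission ratio was scored as gain-of-signal versus DMSO.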

Assay [17] can be described thus: TOX21_p53_BLA_p5_viability: Viability Assessment in the Tox21 HCT-116 p53 Agonism Beta-lactamase Assay, Phase 5 (AID 2283600; active = hit-call score of the fitted dose curve at least 0.9, where 1 is the maximum). Summed up:
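Seeded cells (4000/well) settle 5 h before compound addition. Plates then incubate 16 h at 37C, receive FRET substrate for 2 h, and finally CellTiter-Glo, with luminescence measured after a 30 min room-temperature incubation.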

The target of assay [18] is Cellular tumor antigen p53 (Homo sapiens) (UniProt P04637). As to the kind of experiment: TOX21_p53_BLA_p4_ratio: Tox21 HCT-116 p53 Agonism Beta-lactamase Assay, Ratio, Phase 4 (AID 2283601; active = hit-call score of the fitted dose curve at least 0.9, where 1 is the maximum). Summed up:
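HCT116 cells carrying an inducible beta-lactamase reporter were plated at 4000 cells/well, rested 5 h, then exposed to compounds in DMSO (217-fold dilution) for 16 h at 37C. CCF4-AM substrate was loaded 2 h at room temperature; 460/530 nm emission ratio scored gain-of-signal versus DMSO.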

Read-out in another assay: TIMP1, TIMP1 (gene 7076)
As to the kind of experiment: LTEA_HepaRG_TIMP1: Life Technologies and Expression Analysis (LTEA) Assay for TIMP1 using HepaRG (AID 2283534). To be noted: mRNA level, 48 h; actives raise or lower the signal. Put shortly: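 TIMP1 induction or repression in HepaRG cells after 48 h chemical exposure (eight concentrations, highest 100 uM), assessed by normalized qRT-PCR with bidirectional fitting to DMSO controls.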

Each structure is given as a SMILES string. “And” between values parts separate entries of the source, which are not always exact repeats. Equal entries are not always repeated. Records with an inconclusive call do not appear. The source holds several records for some structures; these can differ, active in one and inactive in another. The source made the active and inactive calls. Rule for the calls, unless noted: active = hit-call score of the fitted dose curve at least 0.9, where 1 is the maximum; inactive = score below 0.9.

Cellular tumor antigen p53 (Homo sapiens), sequence (P04637 whole entry, looked up): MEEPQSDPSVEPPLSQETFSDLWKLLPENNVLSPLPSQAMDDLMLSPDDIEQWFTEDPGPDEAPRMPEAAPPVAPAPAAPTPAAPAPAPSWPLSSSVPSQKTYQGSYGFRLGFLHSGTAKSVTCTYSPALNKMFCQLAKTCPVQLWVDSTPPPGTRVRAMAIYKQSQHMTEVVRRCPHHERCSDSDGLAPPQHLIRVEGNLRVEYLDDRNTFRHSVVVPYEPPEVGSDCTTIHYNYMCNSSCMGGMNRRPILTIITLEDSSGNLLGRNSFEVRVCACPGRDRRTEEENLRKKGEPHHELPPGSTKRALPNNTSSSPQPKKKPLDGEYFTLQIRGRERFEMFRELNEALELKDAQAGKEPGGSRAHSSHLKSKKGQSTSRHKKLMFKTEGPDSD

Turning to `C=CCC1=C(C)C(OC(=O)C2C(C=C(C)C)C2(C)C)CC1=O` (configuration not stated), the AC50 in [1] was 86.7 µM (active); in assay [13] it was 65.3 µM (active). The compound was called inactive in assay [1], in assay [2], in assay [3], in assay [4], in assay [5] and in [6]. Moreover, the call in assay [7], in assay [8], in [9], in assay [10], in [11] and in [12] was inactive. Moreover, the result in assay [14], in assay [15], in assay [16], in assay [17] and in assay [18] was inactive.
With `C#CCOS(=O)OC1CCCCC1Oc1ccc(C(C)(C)C)cc1` (configuration not stated), the AC50 in assay [1] was 27.3 µM (active); in assay [2], 22.2 µM (active); in [3], 50 µM (active); in [4] it was 26.1 µM (active); in assay [6], 58.4 µM (active); in assay [7] it was 27.5 µM (active). Further, the concentration at half-maximal activity (AC50) in [8] was 26.4 µM (active); in assay [10] it was 29.3 µM (active); in assay [12] it was 2.65 µM (active) and 1.54 µM (active); in assay [14], 2.53 µM (active); in assay [15] it was 70.4 µM (active). Also, the call in assay [5], in assay [9], in [11], in [13], in [14] and in [15] was inactive. Further, the outcome in [16], in [17] and in assay [18] was inactive.
Turning to `N#CC(CCc1ccc(Cl)cc1)(Cn1cncn1)c1ccccc1` (configuration not stated), the AC50 in assay [1] is 77.2 µM (active); in [2] it was 77 µM (active); in assay [3], 66.7 µM (active); in assay [5], 90.7 µM (active); in assay [6], 75.5 µM (active); in assay [7], 74.9 µM (active). The AC50 in [8] is 81.9 µM (active); in assay [9], 80.3 µM (active); in [10], 37.5 µM (active); in assay [15], 39.1 µM (active); in assay [18], 71.5 µM (active). Also, the outcome is “inactive” in the assay with TIMP1, TIMP1 (gene 7076); “inactive” in assay [4]; “inactive” in assay [12]; “inactive” in assay [13]; “inactive” in assay [14]; “inactive” in [16]. Moreover, the compound was classed as inactive in assay [17].
